Assay outcomes as filed in PubChem BioAssay.
This is a sample that favours compounds with a hit; in the whole collection about 4.8% have one here.
SMARCA2 activ: activators of SMARCA2 function | MG213 cells, MMTV-luciferase reporter, dexamethasone, overnight | activation, % at 9.1 µM | 1% of 370,000 active; in the data active means activation above about 7.8%;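 further: 0% = vehicle wells and 100% = reference activator wells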
ssDAF-12 act: activates DAF-12 receptor from parasite S. stercoralis | HEK293 ssDAF-12/GRIP1 lit1-tk-luc reporter, luminescence; % of 3 µM dafachronic acid response | activation, % at 6.8 µM | 1% of 370,000 active;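 active means activation above the mean over all tested compounds plus 3 SD, cut at about 0.9% in these data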;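 further: 0% = DMSO-only wells and 100% = 3 µM delta7-dafachronic acid wells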
DAX1 inh-1: blocks DAX1 repression of SF-1 activated StAR promoter; AID 652010; HEK293T StAR-luciferase reporter, SF-1/DAX-1 repression relief; inhibition, % at 6.8 µM; 1.1% of 370,000 active;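 active means inhibition above the mean over all tested compounds plus 3 SD, cut at about 3.6% in these data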;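 further: 0% = DAX-1 cells with DMSO and 100% = cells lacking DAX-1 with DMSO; higher inhibition means more luminescence from relief of DAX-1 repression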
hgDAF-12 ag: agonists of H. glycines DAF-12 nuclear receptor; HEK293 GAL4-hgDAF12 UAS-luciferase reporter, agonist luminescence; normalized to butyrate control; activation, % at 6.8 µM; 1.8% of 370,000 active; AID 687014;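 active means activation above a cutoff set at the mean of all screened compounds plus 3 SD, cut at about 10% in these data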;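 further: 0% = DMSO wells and 100% = sodium butyrate wells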
DAX1 inh-2: inhibitors of human orphan nuclear receptor DAX1 (NR0B1). P51843. HEK293 Gal4-DAX1 luciferase reporter, luminescence. inhibition, % at 6.75 µM. 0.99% of 340,000 active. AID 504766;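 active means inhibition above the mean over all tested compounds plus 3 SD, cut at about 4.2% in these data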;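 further: 0% = DAX1-transfected cells with DMSO and 100% = empty-vector control cells with DMSO; inhibition shows as a rise in luminescence from relieved DAX1 repression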
Target sequence (P51843 207-470 limits assumed): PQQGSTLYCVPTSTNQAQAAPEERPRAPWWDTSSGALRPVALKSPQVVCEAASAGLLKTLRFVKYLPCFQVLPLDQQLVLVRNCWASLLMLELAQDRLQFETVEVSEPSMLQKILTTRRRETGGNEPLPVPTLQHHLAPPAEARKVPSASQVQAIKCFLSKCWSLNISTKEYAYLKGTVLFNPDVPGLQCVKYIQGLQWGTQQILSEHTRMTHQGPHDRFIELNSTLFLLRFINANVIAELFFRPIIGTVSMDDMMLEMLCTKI
hcDAF-12 act: H. contortus DAF-12 activation, primary screen; HEK293 hcDAF-12 lit1-tk-luc reporter, luminescence; 0% DMSO, 100% Δ7-dafachronic acid; activation, % at 6.8 µM; 1.4% of 370,000 active;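 active means activation above the mean of all tested compounds plus 3 SD, cut at about 5.5% in these data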;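 further: 100% = response to 3 µM Δ7-dafachronic acid high control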
SMARCA2 conf: confirmation of SMARCA2 (BRM) function activators; shares compounds with SMARCA2 activ; MG213 cells, MMTV-luciferase with dexamethasone, luminescence, overnight; MG213 cells expressing E1A, Rb sequestered; DMSO wells 0%, reference activator 100%; 30% of 3,500 active; AID 652260; activation, % at 9.1 µM;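 active means activation above its plate's cutoff, the mean activation of tested wells plus 3 SD, cut at about 7.9% in these data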
GAL4-VP16 Luc: activates GAL4-VP16 luciferase, flagging SMARCA2 activator hits | shares compounds with SMARCA2 activ | HEK293 GAL4-VP16 pG5luc reporter, luciferase luminescence; scaled: DMSO wells 0%, SAHA wells 100% | activation, % at 9.1 µM | 41% of 3,500 active;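 active means activation above the solvent-only control well mean plus 3 SD, averaged across control plates, cut at about 5.2% in these data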
Starred values were filed as active, the others as inactive; / = no result shown.

SMILES | SMARCA2 activ | ssDAF-12 act | DAX1 inh-1 | hgDAF-12 ag | DAX1 inh-2 | hcDAF-12 act | SMARCA2 conf | GAL4-VP16 Luc
COc1cc(/C=N/NC(=O)c2nonc2C)ccc1O | 9.4* | 0 | 0 | 7 | 0 | 0 | 6 | 0
CCCCCC[C@@H](CC)CN(C(=O)Oc1ccccc1)c1ccccc1 | 0 | -1 | 0 | -3 | / | -1 | / | /
O=C(Oc1ccccc1Cl)c1ccc(-n2cncn2)nc1 | 8.2* | -1 | 0 | -2 | 0 | 0 | -4 | 0
COc1ccc(Cc2nnc(NC(=O)c3ccccc3[N+](=O)[O-])s2)cc1 | 8.4* | -1 | 0 | -2 | -1 | 3 | 2 | 0
COC(=O)c1cccc(N2C(=O)C[C@](Sc3ccc(OC)cc3)(C(=O)N3CCOCC3)[C@H]2c2ccc(OC)cc2)c1 | -6 | -1 | -1 | 2 | / | -2 | / | /
Cc1ccc(-c2nc(C)c(C(=O)O)s2)cc1 | 11* | 0 | 3 | 11* | -1 | 3 | 9.5* | 7.4*
CCC[C@H]1[C@@H](OC(=O)NCc2cccc(Cl)c2)CC[C@@]23CCCN2C(=O)CCC[C@@H]13 | / | -2 | / | 2 | / | -4 | / | /
Cc1ccc(OCC(O)CN2CCOCC2)c(C)c1 (stereo unspecified) | 8.3* | -1 | 1 | 1 | 2 | -2 | -2 | 1
CC(=O)NCCc1cc2ccc(C)c(C)c2[nH]c1=O | 8.3* | -1 | 1 | -3 | 1 | 0 | -1 | 1
O=C(CC1CC2CCC1C2)NC1CCCCCCC1 (stereo unspecified) | 9.5* | -1 | 0 | 10 | 1 | 0 | 5 | 4
CCOC(=O)N1CCN(C(=O)c2cc3c(s2)-c2c(C)cccc2OC3)CC1 | -3 | -1 | 0 | -2 | 1 | -1 | / | /
Clc1ccc2c(NCCNC3CCCCC3)ccnc2c1 | 12* | -1 | 0 | -1 | 0 | 0 | -10 | 1
CCN1CCN(CCOCCOc2ccccc2)CC1 | -3 | -1 | 0 | 1 | 0 | 1 | / | /
O=C(NCCc1ccccc1)c1cnc2sccn2c1=O | 9.6* | 0 | 3 | 11* | 2 | 3 | 8.3* | 9.4*
Cc1ccc(C)c(NC(=O)Nc2ccc3c(c2)OCO3)c1 | 1 | 0 | 3 | 2 | 2 | 1 | / | /
O=C(COC(=O)c1nc(Cl)c(Cl)c(Cl)c1Cl)c1ccc[nH]1 | 9.3* | 0 | 0 | 0 | 1 | 0 | 20* | 1
O=C(NCCc1ccccc1)OCc1cn(Cc2ccc(Cl)cc2)nn1 | -1 | -1 | 1 | 2 | / | -1 | / | /
C/C(=N/NC(=O)c1ccc(Br)o1)c1cccc(NC(=O)c2ccc(C)o2)c1 | 13* | 0 | 1 | 10 | 3 | 1 | 0 | 3
CC(=O)Nc1cccc(/C(C)=N/NC(=O)c2ccc(O)cc2)c1 | 8.1* | -2 | 0 | 6 | 3 | 0 | 3 | 1
C=CCN(C)CC#Cc1ccccc1C | -3 | -1 | 0 | 2 | / | -2 | / | /
O=C(NC1CCCCN(Cc2ccc(Cl)cc2)C1=O)C1C2CC3CC(C2)CC1C3 (stereo unspecified) | -2 | 0 | 0 | -3 | / | -2 | / | /
CC(C)N1CCCCC(NC(=O)c2ccc(-c3ccccc3)cc2)C1=O (stereo unspecified) | 0 | -1 | 0 | 5 | / | -2 | / | /
O=C(CN1C(=O)C(=O)N(C2CCCC2)C1=O)NCCc1ccc(F)cc1 | -1 | -1 | -1 | 0 | -1 | 0 | / | /
C#CCNC(=O)C[C@H]1C[C@@]2(C(=O)OC)C(=C[C@H](COCc3ccccc3)O[C@@H]2C)N(CCCCCCCC)C1=O | -3 | -2 | 0 | -1 | / | -3 | / | /
C/C(=N\Nc1ccccc1)c1c(O)cc(C)oc1=O | 3 | -1 | 0 | 1 | 3 | -2 | / | /
SMILES | SMARCA2 activ | ssDAF-12 act | DAX1 inh-1 | hgDAF-12 ag | DAX1 inh-2 | hcDAF-12 act | SMARCA2 conf | GAL4-VP16 Luc
COc1ccc(NC(=O)c2sc3nc(C)cc(C)c3c2N)cc1 | 6 | -1 | 2 | 9 | 3 | 2 | / | /
O=C(/C=C/Sc1ccccc1)c1ccc(Cl)cc1 | 8.1* | -1 | -1 | 1 | -1 | -1 | 5 | 6.4*
CC(=O)c1cnc2nc(SCc3ccccc3)nn2c1C | 11* | 0 | 2 | 9 | 4 | 2 | 6 | 10*
CC(=O)Nc1ccc2ccccc2c1 | / | / | / | / | 0 | / | / | /
COC(=O)[C@]12C[C@H](CC(=O)NCCCCc3ccccc3)C(=O)N(CCc3ccc(OC)c(OC)c3)C1=C[C@H](C(C)C)O[C@@H]2C1CC1 | -3 | -1 | -1 | 3 | / | -4 | / | /
CCOC(=O)[C@]12CCCCC/C=C\1N(CCc1ccc(Cl)cc1)C(=O)[C@H]2CC(=O)NCc1cccs1 | -4 | -1 | 0 | 0 | / | 0 | / | /
Cc1ccc(CN(C(=O)c2cc3ccccc3oc2=O)C2CCS(=O)(=O)C2)cc1 (stereo unspecified) | 8.7* | 0 | 1 | 7 | 1 | 2 | 4 | 4
COc1ccc2c(CC(=O)Nc3nc(C)cs3)coc2c1 | 1 | -1 | -1 | 2 | 0 | -2 | / | /
CCOC(=O)c1cccc(NC(=S)NCc2ccc(C)cc2)c1 | 8.0* | -2 | 0 | -4 | -2 | 0 | 2 | 1
COC(=O)[C@]12C[C@H](CC(=O)N3CCN(C(=O)c4ccco4)CC3)C(=O)N(CCc3ccc(OC)c(OC)c3)C1=C[C@H](C(C)C)O[C@@H]2C1CC1 | 2 | -1 | -1 | 0 | / | -2 | / | /
COc1ccc(CSc2nnc(SCc3ccccc3)s2)cc1 | 8.7* | -1 | 0 | -3 | / | -3 | 1 | 2
CC(C)OCCCNC1=C(Cl)C(=O)c2ccccc2C1=O | 9.4* | -1 | 0 | -3 | / | -2 | 6 | 2
COc1cccc(OC[C@@H](O)CN2CCC(C(O)(c3ccccc3)c3ccccc3)CC2)c1 | -4 | -1 | 0 | 2 | / | 0 | / | /
O=C1C=CC(O)C2(CO)OC12 (stereo unspecified) | 12* | -1 | -1 | -2 | 0 | 3 | -1 | 4
COc1cccc(C(=O)NCC(=O)N/N=C/c2ccc3c(c2)OCO3)c1 | 8.0* | 0 | 0 | 1 | -1 | -1 | 2 | 0
Cc1cc(C)c2nc3nc(C)c(C)cc3c(N)c2c1 | 17* | -1 | -1 | 2 | 4 | 1 | 50* | 0
